Unmarked numbers belong to inactive results. Active and inactive are the calls of the source. The call rests on the fitted dose curve; in most records, active means well fitted activation curve with a large enough effect in the repeat runs; inconclusive means weak or mixed curves; inactive means flat fitted curve, though single readings scatter.
Test: A CellTox Green Cytotoxicity Assay to monitor cytotoxicity in HEK293 cells - 0 hour (AID 1224869); further: nearly all actives have a fitted effect of over 50% in size
Conditions: CellTox Green fluorescence; series mostly up to 76.8 µM; cytotoxicity: at the top concentration
Source text: National Center for Advancing Translational Sciences [NCATS]
NIH Chemical Genomics Center [NCGC]
U.S. Environmental Protection Agency [EPA]
National Institutes of Environmental Health Sciences [NIEHS]
National Toxicology Program [NTP]
Cell-based models are critical for drug discovery. Determining the natural cytotoxic effects resulting from test compounds is an essential research activity. A CellTox Green Cytotoxicity Assay to monitor cytotoxicity in real time of continues cell culture during 40 hours of the compound treatment was used to screen Tox21 10K library compounds in Hek293 cells. CellTox Green Cytotoxicity Assay is a nonlytic, homogeneous, biofluorescent method to measure cytotoxicity in cell culture after experimental manipulation. The assay system uses a proprietary asymmetric cyanine dye that is excluded from viable cells but preferentially stains the dead cell's DNA. […] Viable cells produce no appreciable increases in fluorescence. Therefore, the fluorescence signal produced by the binding interaction with dead cell DNA is proportional to cytotoxicity.
The mixture of Hek293 cell suspension and reagents were dispensed at 600cells/6 ul/well in 1536-well tissue culture treated black solid bottom plates using a Multidrop dispenser. After the assay plates were incubated at a 37 C/5% CO2 incubator for 5 hours, 23 nL of compounds dissolved in DMSO, positive and negative controls was transferred to the assay plate by a pintool work station. The plates were incubated at 37 C for 40 hours. The fluorescence intensity were measured at 0h, 8h, 16h, 24h, 32h and 40h time points using ViewLux plate reader during compound treatment.
On the % scale 0 is the no-effect control and ±100 the full control effect; potency means the concentration at half of the fitted maximal effect.

| SMILES | cytotoxicity | Potency |
| --- | --- | --- |
| Nc1c(NC/C=C\COc2cc(CN3CCCCC3)ccn2)c(=O)c1=O | -1.89% [at 15.8 µM] | – |
| C=C[C@@H](C)CCC=C(C)C | 0.104% | – |
| NC(=O)C1(N2CCCCC2)CCN(CCCC(=O)c2ccc(F)cc2)CC1 | -1.02% [at 35.3 µM] | – |
| C[Si]1(C)N[Si](C)(C)N[Si](C)(C)N1 | -2.49% | – |
| Cc1nc([N+](=O)[O-])cn1-c1ccc([N+](=O)[O-])cc1 | 2.04% [at 35.3 µM] | – |
| O=C1CC[C@H](C(=O)N2CCCCC2)N1 | 5.62% [at 35.3 µM] | – |
| CCC(C)(CCC(C)C)C(=O)[O-].CCC(C)(CCC(C)C)C(=O)[O-].[Zn+2] (stereo not given) | 5.2% | – |
| NS(=O)(=O)c1ccc(Cl)c(S(N)(=O)=O)c1 | 5.68% [at 35.3 µM] | – |
| CC(C)c1ccccc1O | -1.19% | – |
| COCCOCCOCCOC | -7.6% | – |
| CC(C)COC(=O)CC(C(=O)OCC(C)C)S(=O)(=O)O (stereo not given) | -4.74% | – |
| Oc1ccccc1Cc1ccccc1O | -6.4% | – |
| NS(=O)(=O)c1cc2c(cc1Cl)NC(C(Cl)Cl)NS2(=O)=O (stereo not given) | 4.72% [at 35.3 µM] | – |
| N#CCCOCCOCCC#N | -12.4% | – |
| Cc1ccccc1C(=O)N1CC/C(=N\OS(=O)(=O)O)c2ccc(Cl)cc21 | -1.75% [at 35.3 µM] | – |
| OC(CCN1CCCCC1)(c1ccccc1)c1ccccc1 | 0.27% [at 35.3 µM] | – |
| CCCO | 2.11% | – |
| OCCCCCCCl | -1.64% | – |
| CC(C)C(=O)Nc1cccc(C(F)(F)F)c1 | 1.71% [at 35.3 µM] | – |
| CC(C)CCC(=O)CCC(C)C | -2.24% | – |

| SMILES | cytotoxicity | Potency |
| --- | --- | --- |
| O=C(/C=C/c1ccccc1)NCCO | – | 9.52 µM (active) |
| CCCCCCCCCCCCC | 2.85% | – |
| CN(C1CCCCC1)S(=O)(=O)c1ccccc1N | -3.18% | – |
| CC(CC(=O)O)CC(C)(C)C (stereo not given) | 0.0049% | – |
| CO/N=C(/C(=O)N[C@@H]1C(=O)N2C(C(=O)O)=C(Cn3nnc(C)n3)CS[C@H]12)c1csc(N)n1 | -2.52% [at 35.3 µM] | – |
| O=CN1CCOCC1 | -0.166% | – |
| COC(=O)CCC(=O)O | 1.55% | – |
| O=C1OC(=O)c2cc(Oc3ccc4c(c3)C(=O)OC4=O)ccc21 | 0.518% | – |
| NS(=O)(=O)c1ccccc1OC(F)(F)F | 1.86% | – |
| O=C(O)CCNC(=O)c1ccccc1 | -0.83% [at 35.3 µM] | – |
| O=C(O)/C=C/c1ccccc1 | -7.67% | – |
| c1ccccc1 | -4.52% | – |
| C=C(C)C(=O)OC | 0.7% | – |
| C=CCOC(=O)c1ccc(C(=O)OCC=C)c(C(=O)OCC=C)c1 | 13.3% | – |
| C1=C\CC/C=C\CC/1 | 2.27% | – |
| O=[Si]=O | -14.4% | – |
| CCCCC(C)C(=O)O (stereo not given) | -0.999% | – |
| CCCCCCCCOC(C)=O | -6.49% | – |
| Cc1ccc2c(c1)c1c3n2CCNC3CCC1 (stereo not given) | 3.89% [at 35.3 µM] | – |
| CC(Cl)COP(=O)(OCC(C)Cl)OCC(C)Cl (stereo not given) | 1.45% | – |

Source: PubChem BioAssay (Tox21)
